What was measured:
Assay in all cases: DAPPL (digital affinity profiling via proximity ligation, sequencing); 10 mM Tris-HCl pH 7.5, 50 mM NaCl, 1 mM DTT, 4% glycerol, room temperature, 30 min; GST-TFs on glutathione beads, 16-mer random dsDNA library, 0.1% formaldehyde crosslink after washing; high values mean tight binding
FLI1 = target: T1, FLI1 (Homo sapiens, UniProt Q01543 1-452); details: protein: recombinant; tags: N-terminal GST; dsDNA, one strand shown
T1 sequence: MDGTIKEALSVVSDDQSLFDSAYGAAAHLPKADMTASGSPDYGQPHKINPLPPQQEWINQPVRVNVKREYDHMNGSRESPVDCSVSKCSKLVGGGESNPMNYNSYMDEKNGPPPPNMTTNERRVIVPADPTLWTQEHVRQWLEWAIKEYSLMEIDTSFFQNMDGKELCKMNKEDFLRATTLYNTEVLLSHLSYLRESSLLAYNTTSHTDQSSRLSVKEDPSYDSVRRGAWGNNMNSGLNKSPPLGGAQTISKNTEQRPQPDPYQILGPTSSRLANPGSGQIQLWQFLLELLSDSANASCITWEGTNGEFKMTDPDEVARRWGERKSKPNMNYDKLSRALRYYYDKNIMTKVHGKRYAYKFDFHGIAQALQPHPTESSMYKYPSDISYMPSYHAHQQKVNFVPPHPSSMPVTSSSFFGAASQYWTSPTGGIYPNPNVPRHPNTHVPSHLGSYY
Procedure, shortened: (§1)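 The binding signal reported is, for every hexamer, its read frequency for a factor over its read frequency for the tag-only sample. Reads came from pools of yeast-expressed, GST-fused human transcription factors on glutathione beads, barcoded with DNA and mixed with that sample, which were incubated with 200 nmole of a random double-stranded 16-mer DNA library in Tris/NaCl/DTT/glycerol buffer at room temperature for 30 min. After washing, the pools were crosslinked with 0.1% formaldehyde, proximity-ligated with BsaI/T4 ligase for 1 h at 37 °C, PCR-amplified and sequenced on an Illumina NextSeq500.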

ELK1 = target: T2, ELK1 (Homo sapiens, UniProt P19419 1-428); details: protein: recombinant; tags: N-terminal GST; dsDNA, one strand shown
T2 sequence: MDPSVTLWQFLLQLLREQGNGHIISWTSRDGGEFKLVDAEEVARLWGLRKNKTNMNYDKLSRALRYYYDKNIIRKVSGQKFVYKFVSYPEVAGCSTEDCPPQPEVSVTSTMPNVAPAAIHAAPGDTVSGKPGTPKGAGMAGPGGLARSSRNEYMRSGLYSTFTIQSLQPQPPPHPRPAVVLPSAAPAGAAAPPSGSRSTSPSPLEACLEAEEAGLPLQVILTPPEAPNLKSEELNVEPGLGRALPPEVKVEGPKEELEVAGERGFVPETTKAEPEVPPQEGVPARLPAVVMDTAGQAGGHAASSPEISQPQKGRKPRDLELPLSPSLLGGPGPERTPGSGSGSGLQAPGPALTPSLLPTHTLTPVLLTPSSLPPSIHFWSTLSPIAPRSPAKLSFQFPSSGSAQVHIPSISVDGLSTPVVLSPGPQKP
Procedure, shortened: as §1

GABPA = target: T3, GABPA (Homo sapiens, UniProt Q06546 1-454); details: protein: recombinant; tags: N-terminal GST; dsDNA, one strand shown
T3 sequence: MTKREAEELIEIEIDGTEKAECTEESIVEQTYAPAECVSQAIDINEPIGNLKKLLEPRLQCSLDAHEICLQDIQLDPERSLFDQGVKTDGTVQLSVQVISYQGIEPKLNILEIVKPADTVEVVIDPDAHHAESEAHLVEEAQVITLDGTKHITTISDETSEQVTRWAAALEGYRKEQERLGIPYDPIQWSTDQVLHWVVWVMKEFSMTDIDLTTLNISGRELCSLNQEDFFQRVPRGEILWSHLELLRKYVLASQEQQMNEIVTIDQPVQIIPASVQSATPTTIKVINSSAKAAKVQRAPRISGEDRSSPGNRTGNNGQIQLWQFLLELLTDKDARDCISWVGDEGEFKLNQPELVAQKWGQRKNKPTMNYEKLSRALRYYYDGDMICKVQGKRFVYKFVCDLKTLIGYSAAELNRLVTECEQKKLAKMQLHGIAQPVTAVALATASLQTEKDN
Procedure, shortened: as §1

ERG = target: T4, ERG (Homo sapiens, UniProt P11308 1-479); details: protein: recombinant; tags: N-terminal GST; dsDNA, one strand shown
T4 sequence: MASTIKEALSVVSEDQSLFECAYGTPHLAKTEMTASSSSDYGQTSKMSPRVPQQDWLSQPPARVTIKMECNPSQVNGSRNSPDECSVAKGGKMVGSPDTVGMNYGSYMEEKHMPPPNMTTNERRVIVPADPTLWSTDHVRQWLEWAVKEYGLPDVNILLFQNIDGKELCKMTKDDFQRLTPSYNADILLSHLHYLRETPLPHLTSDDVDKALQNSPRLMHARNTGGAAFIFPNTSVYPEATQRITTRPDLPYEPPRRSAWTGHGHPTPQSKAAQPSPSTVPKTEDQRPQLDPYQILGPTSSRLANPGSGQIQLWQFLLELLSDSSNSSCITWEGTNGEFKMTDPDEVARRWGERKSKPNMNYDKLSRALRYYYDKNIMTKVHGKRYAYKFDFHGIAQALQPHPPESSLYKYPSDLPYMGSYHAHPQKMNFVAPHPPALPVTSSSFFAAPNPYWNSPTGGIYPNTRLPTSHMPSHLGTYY
Procedure, shortened: as §1

ELF1 = ELF1 (Homo sapiens, UniProt P32519 1-619); details: protein: recombinant; tags: N-terminal GST; dsDNA, one strand shown
Sequence of ELF1 (P32519 whole entry): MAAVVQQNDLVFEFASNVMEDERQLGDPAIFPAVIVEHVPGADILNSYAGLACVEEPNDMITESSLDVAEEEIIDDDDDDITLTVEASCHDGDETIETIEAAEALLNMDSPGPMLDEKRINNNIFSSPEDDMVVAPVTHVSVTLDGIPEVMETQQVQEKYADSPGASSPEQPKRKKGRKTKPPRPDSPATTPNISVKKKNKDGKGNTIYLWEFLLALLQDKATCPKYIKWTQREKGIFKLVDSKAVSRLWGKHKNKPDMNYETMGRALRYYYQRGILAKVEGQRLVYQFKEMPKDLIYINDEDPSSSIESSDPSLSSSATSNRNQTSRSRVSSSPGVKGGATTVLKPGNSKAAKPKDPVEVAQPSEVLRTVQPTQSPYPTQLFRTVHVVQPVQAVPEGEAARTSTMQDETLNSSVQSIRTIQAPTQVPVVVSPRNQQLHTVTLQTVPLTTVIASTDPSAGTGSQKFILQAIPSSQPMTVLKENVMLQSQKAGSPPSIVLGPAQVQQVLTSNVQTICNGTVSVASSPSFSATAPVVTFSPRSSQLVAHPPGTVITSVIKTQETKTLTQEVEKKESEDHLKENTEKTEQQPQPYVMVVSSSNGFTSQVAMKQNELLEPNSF
Procedure, shortened: as §1

EHF = target: T5, EHF (Homo sapiens, UniProt Q9NZC4 1-300); details: protein: recombinant; tags: N-terminal GST; dsDNA, one strand shown
T5 sequence: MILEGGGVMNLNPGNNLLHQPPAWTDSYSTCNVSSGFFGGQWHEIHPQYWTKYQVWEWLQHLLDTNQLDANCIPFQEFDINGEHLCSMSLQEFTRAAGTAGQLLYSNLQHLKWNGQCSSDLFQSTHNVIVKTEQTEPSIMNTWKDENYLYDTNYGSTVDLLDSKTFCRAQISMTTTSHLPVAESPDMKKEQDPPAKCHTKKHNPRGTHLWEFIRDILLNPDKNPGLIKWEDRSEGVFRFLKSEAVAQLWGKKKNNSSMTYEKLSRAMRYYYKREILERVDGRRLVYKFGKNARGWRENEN
Procedure, shortened: as §1

SPI1 = SPI1 (Homo sapiens, UniProt P17947 1-270); details: protein: recombinant; tags: N-terminal GST; dsDNA, one strand shown
Procedure, shortened: as §1

SPIB = SPIB (Homo sapiens, UniProt Q01892 1-262); details: protein: recombinant; tags: N-terminal GST; dsDNA, one strand shown
Sequence of SPIB (Q01892 whole entry): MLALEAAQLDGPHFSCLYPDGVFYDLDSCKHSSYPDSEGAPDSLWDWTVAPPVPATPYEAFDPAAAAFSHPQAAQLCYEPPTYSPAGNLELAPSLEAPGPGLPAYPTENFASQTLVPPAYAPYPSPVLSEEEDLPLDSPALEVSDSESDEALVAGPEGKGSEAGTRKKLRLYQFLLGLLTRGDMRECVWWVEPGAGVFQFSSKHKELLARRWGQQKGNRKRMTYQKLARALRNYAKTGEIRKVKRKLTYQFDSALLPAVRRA
Procedure, shortened: as §1

ELK3 = target: T6, ELK3 (Homo sapiens, UniProt P41970 1-407); details: protein: recombinant; tags: N-terminal GST; dsDNA, one strand shown
T6 sequence: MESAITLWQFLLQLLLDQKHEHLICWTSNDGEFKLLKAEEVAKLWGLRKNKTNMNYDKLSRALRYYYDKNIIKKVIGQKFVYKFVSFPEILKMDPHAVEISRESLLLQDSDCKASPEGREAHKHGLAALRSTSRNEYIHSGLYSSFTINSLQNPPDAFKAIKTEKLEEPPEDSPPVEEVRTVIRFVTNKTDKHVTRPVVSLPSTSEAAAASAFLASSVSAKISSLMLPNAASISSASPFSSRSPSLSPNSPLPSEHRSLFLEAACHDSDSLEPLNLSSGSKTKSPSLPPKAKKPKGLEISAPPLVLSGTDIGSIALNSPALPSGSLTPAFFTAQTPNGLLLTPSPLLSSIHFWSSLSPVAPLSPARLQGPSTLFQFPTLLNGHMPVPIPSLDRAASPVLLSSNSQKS
Procedure, shortened: as §1

FEV = target: T7, FEV (Homo sapiens, UniProt Q99581 1-238); details: protein: recombinant; tags: N-terminal GST; dsDNA, one strand shown
T7 sequence: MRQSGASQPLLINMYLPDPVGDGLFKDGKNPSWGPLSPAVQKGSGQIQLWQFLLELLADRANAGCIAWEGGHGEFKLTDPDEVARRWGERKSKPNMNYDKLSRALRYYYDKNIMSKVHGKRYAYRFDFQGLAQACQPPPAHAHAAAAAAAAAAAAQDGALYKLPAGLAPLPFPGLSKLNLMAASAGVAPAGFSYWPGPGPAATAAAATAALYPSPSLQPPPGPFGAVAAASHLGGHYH
Procedure, shortened: as §1

ETV5 = ETV5 (Homo sapiens, UniProt P41161 1-510); details: protein: recombinant; tags: N-terminal GST; dsDNA, one strand shown
Sequence of ETV5 (P41161 whole entry): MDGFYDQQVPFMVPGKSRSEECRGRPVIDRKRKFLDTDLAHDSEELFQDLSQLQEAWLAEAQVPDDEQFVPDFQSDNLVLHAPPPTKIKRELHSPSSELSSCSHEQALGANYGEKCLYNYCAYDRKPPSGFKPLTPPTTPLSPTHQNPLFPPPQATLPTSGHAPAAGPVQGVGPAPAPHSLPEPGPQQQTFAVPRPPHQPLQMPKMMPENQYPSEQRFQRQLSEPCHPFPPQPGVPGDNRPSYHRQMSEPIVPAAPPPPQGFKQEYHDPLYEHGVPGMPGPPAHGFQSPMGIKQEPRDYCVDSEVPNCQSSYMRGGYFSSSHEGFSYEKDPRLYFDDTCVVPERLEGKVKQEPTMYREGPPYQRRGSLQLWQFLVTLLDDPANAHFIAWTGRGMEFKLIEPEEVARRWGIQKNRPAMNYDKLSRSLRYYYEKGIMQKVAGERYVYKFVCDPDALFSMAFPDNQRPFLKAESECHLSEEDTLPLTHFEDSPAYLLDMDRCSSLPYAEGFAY
Procedure, shortened: as §1

HSF1 = HSF1 (Homo sapiens, UniProt Q00613 1-529); details: protein: recombinant; tags: N-terminal GST; chain copies: 3; dsDNA, one strand shown
Sequence of HSF1 (Q00613 whole entry): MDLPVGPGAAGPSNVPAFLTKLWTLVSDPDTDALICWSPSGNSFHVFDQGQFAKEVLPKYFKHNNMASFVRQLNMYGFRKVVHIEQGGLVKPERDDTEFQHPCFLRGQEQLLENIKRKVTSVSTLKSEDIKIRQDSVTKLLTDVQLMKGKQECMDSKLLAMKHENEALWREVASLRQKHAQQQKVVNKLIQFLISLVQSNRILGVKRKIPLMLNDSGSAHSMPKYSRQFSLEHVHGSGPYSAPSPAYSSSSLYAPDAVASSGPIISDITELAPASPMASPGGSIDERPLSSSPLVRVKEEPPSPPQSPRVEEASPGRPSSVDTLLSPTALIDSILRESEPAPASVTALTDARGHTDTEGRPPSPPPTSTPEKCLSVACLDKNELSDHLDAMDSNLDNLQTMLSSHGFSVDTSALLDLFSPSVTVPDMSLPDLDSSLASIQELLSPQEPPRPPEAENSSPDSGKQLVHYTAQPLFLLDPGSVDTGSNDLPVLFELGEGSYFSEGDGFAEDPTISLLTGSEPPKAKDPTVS
Procedure, shortened: as §1

SPIC = target: T8, SPIC (Homo sapiens, UniProt Q8N5J4 1-248); details: protein: recombinant; tags: N-terminal GST; dsDNA, one strand shown
T8 sequence: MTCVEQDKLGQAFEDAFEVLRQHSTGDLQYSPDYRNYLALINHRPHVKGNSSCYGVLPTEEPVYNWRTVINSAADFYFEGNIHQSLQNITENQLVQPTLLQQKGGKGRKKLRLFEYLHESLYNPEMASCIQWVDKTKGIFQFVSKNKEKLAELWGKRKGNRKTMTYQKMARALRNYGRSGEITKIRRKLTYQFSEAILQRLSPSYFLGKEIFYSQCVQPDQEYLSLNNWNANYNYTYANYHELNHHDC
Procedure, shortened: as §1

ELF4 = ELF4 (Homo sapiens, UniProt Q99607 1-663); details: protein: recombinant; tags: N-terminal GST; dsDNA, one strand shown
Sequence of ELF4 (Q99607 whole entry): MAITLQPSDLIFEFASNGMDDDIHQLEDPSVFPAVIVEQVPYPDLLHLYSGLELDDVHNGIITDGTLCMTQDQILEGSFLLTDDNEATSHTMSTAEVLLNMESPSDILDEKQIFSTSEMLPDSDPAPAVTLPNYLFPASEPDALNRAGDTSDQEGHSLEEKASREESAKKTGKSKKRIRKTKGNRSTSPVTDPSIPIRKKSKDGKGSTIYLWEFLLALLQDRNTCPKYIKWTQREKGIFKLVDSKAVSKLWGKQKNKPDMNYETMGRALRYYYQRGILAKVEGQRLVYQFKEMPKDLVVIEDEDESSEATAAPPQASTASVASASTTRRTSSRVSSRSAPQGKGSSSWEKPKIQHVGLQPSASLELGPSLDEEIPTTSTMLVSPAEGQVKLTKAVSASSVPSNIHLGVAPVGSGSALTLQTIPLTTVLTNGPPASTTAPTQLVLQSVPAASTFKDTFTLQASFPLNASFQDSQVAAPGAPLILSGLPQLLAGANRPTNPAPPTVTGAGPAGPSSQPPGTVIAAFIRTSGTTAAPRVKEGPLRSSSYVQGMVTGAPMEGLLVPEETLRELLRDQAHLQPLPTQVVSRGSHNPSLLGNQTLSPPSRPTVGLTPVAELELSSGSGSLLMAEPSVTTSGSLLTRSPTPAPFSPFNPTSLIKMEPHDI
Procedure, shortened: as §1

ELK4 = target: T9, ELK4 (Homo sapiens, UniProt P28324-2 1-405); details: protein: recombinant; tags: N-terminal GST; dsDNA, one strand shown
T9 sequence: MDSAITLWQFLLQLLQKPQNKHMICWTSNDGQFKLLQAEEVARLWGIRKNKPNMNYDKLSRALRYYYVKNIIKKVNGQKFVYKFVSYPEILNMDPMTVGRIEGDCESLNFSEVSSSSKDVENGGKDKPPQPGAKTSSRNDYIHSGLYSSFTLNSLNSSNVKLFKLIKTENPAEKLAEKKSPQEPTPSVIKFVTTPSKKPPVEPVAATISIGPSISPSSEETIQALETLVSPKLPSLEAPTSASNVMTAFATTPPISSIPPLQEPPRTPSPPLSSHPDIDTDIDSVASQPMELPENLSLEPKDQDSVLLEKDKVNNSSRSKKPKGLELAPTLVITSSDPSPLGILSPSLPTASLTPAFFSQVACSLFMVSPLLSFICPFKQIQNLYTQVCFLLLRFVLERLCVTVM
Procedure, shortened: as §1

ETV2 = target: T10, ETV2 (Homo sapiens, UniProt O00321 1-342); details: protein: recombinant; tags: N-terminal GST; dsDNA, one strand shown
T10 sequence: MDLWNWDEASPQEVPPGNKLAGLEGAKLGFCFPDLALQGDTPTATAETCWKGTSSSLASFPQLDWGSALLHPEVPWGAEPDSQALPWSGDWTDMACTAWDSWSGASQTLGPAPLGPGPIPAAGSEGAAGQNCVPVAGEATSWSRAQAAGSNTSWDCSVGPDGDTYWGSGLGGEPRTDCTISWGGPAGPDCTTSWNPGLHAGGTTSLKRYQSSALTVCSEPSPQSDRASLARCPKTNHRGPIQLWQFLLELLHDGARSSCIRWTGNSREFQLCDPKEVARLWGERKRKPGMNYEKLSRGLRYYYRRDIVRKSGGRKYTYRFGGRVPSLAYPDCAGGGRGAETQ
Procedure, shortened: as §1

CRX = CRX (Homo sapiens, UniProt O43186 1-299); details: protein: recombinant; tags: N-terminal GST; dsDNA, one strand shown
Sequence of CRX (O43186 whole entry): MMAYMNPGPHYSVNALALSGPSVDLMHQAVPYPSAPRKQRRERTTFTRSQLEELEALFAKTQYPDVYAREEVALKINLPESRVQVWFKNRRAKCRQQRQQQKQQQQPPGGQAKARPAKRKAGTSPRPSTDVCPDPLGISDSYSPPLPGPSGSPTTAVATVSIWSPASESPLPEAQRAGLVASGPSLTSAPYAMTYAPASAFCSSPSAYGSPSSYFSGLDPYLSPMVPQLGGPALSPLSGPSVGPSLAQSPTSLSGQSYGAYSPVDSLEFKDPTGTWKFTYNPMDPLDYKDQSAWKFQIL
Procedure, shortened: as §1

ETV1 = ETV1 (Homo sapiens, UniProt P50549 1-477); details: protein: recombinant; tags: N-terminal GST; dsDNA, one strand shown
Sequence of ETV1 (P50549 whole entry): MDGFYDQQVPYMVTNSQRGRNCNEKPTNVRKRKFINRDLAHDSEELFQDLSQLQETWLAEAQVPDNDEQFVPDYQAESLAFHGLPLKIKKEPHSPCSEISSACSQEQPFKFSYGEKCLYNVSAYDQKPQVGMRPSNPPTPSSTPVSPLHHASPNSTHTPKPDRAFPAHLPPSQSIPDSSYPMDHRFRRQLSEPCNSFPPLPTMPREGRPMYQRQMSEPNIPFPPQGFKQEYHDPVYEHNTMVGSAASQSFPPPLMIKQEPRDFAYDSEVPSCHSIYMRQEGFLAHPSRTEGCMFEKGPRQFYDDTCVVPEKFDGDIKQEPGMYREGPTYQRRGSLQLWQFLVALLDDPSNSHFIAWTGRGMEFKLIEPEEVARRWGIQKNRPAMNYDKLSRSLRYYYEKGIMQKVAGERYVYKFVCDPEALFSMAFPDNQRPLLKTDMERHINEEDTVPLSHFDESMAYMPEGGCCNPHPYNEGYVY
Procedure, shortened: as §1

Sequence | binding signal (FLI1) | binding signal (ELK1) | binding signal (GABPA) | binding signal (ERG) | binding signal (ELF1) | binding signal (EHF) | binding signal (SPI1) | binding signal (SPIB) | binding signal (ELK3) | binding signal (FEV) | binding signal (ETV5) | binding signal (HSF1) | binding signal (SPIC) | binding signal (ELF4) | binding signal (ELK4) | binding signal (ETV2) | binding signal (CRX) | binding signal (ETV1)
GCCTAT | 1.18 fold enrichment (6-mer frequency, TF over GST control) | 1.3 fold enrichment (6-mer frequency, TF over GST control) | 1.21 fold enrichment (6-mer frequency, TF over GST control) | 1.23 fold enrichment (6-mer frequency, TF over GST control) | 1.39 fold enrichment (6-mer frequency, TF over GST control) | 1.17 fold enrichment (6-mer frequency, TF over GST control) | 1.13 fold enrichment (6-mer frequency, TF over GST control) | 1.21 fold enrichment (6-mer frequency, TF over GST control) | 1.27 fold enrichment (6-mer frequency, TF over GST control) | 1.16 fold enrichment (6-mer frequency, TF over GST control) | 1.3 fold enrichment (6-mer frequency, TF over GST control) | 1.07 fold enrichment (6-mer frequency, TF over GST control) | 1.12 fold enrichment (6-mer frequency, TF over GST control) | 1.18 fold enrichment (6-mer frequency, TF over GST control) | 1.31 fold enrichment (6-mer frequency, TF over GST control) | 1.2 fold enrichment (6-mer frequency, TF over GST control) | 1.3 fold enrichment (6-mer frequency, TF over GST control) | 1.09 fold enrichment (6-mer frequency, TF over GST control)
TATCTG | 1.3 fold enrichment (6-mer frequency, TF over GST control) | 1.12 fold enrichment (6-mer frequency, TF over GST control) | 1.21 fold enrichment (6-mer frequency, TF over GST control) | 1.25 fold enrichment (6-mer frequency, TF over GST control) | 1.26 fold enrichment (6-mer frequency, TF over GST control) | 1.16 fold enrichment (6-mer frequency, TF over GST control) | 1.21 fold enrichment (6-mer frequency, TF over GST control) | 1.16 fold enrichment (6-mer frequency, TF over GST control) | 1.21 fold enrichment (6-mer frequency, TF over GST control) | 1.15 fold enrichment (6-mer frequency, TF over GST control) | 1.15 fold enrichment (6-mer frequency, TF over GST control) | 1.36 fold enrichment (6-mer frequency, TF over GST control) | 1.17 fold enrichment (6-mer frequency, TF over GST control) | 1.14 fold enrichment (6-mer frequency, TF over GST control) | 1.25 fold enrichment (6-mer frequency, TF over GST control) | 1.33 fold enrichment (6-mer frequency, TF over GST control) | 1.46 fold enrichment (6-mer frequency, TF over GST control) | 1.2 fold enrichment (6-mer frequency, TF over GST control)

Reference: article PMC7862700, “An all-to-all approach to the identification of sequence-specific readers for epigenetic DNA modifications on cytosine”
